Assay outcomes from PubChem.
Shown are actives, neighbours in structure and some others; about 10% of the full set was active somewhere.
Lamin A splicing: LMNA splicing modulation. HeLa LMNA splicing GFP/RFP minigene ratio, 48 h. Potency, µM (titrated, usually from 46.1 µM), for the others: at the top dose ratio change, negative = inhibition, hits mostly inhibitors. 200,000 tested, 0.01% active; active = well fitted inhibition curve with a large enough effect in the signal ratio, with a control signal flat, not every such curve was filed as active; inconclusive = small, poorly fitted or top-dose-only effect, or effect the other way, or a change in a side signal; the % refers to the signal ratio; also: potency is read from the fitted curve at half-maximal effect
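S3 HeLa stable clones carrying a lamin A-EGFP splicing minigene plus DsRed2 were seeded at 600 cells/well in Opti-MEM with 2% FBS, pin-dosed and incubated 48 h at 37°C. Acumen cytometry (488 nm) gave the GFP/RFP total-intensity ratio.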
ALDH1A1 inh: inhibitors of human aldehyde dehydrogenase 1A1; Potency, µM (highest dose often 75.3 µM), for inactives: at the highest dose activity, negative = inhibition, most hits filed as inhibitors; Purified ALDH1A1, NADH fluorescence, propionaldehyde substrate; 220,000 tested, 7.3% active; P00352;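 also: potency is read from the fitted curve at half-maximal effect; plate controls were no enzyme wells and a reference inhibitor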
Target sequence (P00352 whole entry, looked up): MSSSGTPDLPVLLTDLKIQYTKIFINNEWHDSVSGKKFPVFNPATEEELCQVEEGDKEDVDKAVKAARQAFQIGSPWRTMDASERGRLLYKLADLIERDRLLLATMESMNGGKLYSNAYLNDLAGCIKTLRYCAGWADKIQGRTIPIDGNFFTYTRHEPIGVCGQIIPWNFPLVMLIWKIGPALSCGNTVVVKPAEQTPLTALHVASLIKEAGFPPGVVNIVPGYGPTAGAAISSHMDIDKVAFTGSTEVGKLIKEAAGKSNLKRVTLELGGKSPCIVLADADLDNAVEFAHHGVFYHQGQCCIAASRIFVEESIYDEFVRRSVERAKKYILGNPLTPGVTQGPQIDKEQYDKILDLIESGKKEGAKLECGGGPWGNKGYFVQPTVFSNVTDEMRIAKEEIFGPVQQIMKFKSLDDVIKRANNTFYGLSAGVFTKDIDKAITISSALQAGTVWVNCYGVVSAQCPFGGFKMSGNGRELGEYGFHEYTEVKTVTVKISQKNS
12-hLO inh: inhibitors of human 12-lipoxygenase (ALOX12); Potency, µM (titrated, usually from 57.1 µM), for the others: top-dose activity change, negative = inhibition, actives largely listed as inhibitors; 150,000 tested, 0.12% active; purified 12-hLO, xylenol orange hydroperoxide absorbance; P18054; active = well fitted inhibition curve with a large enough effect; inconclusive = small, poorly fitted or top-dose-only effect; also: potency is read from the fitted curve at half-maximal effect; nearly all actives have a fitted effect of over 55% in size
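Xylenol orange chromogenic assay: hydroperoxide from 12hLO oxidises Fe(II), giving red-shifted Fe(III)-XO absorbance. Conditions: 150 nM enzyme, 40 uM arachidonic acid, 25 mM Hepes pH 7.0, 0.01% Triton X-100, 30 min, room temperature.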
HPGD inh: blocks human HPGD enzyme activity. P15428. Potency, µM, without a hit: at the highest dose activity change, negative = inhibition, most hits filed as inhibitors. purified HPGD, NADH fluorescence kinetic, PGE2 substrate. 150,000 tested, 4.3% active; also: potency is read from the fitted curve at half-maximal effect
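20 nM HPGD preincubated 15 min at room temperature with compound in 50 mM Tris-HCl pH 8, 0.01% Tween 20. Started with 1 mM NAD+ and 30 uM prostaglandin E2; NADH fluorescence (360/450 nm) read 5 times over 30-s intervals, last minus first.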
PNC assembly inh: perinucleolar compartment assembly inhibition. PC3M PTB-GFP, PNC prevalence imaging, 16 h; hits give low values. AID 2417. activity change (PNC), negative = inhibition, % at 10 µM. 140,000 tested, 3.1% active;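 active = readout at or below -70, meaning at least 70% loss of cells showing the perinucleolar compartment, a nuclear body marking cancer cells; inconclusive = readout between -30 and a set limit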;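 also: plate controls were DMSO wells for no effect and camptothecin positive control wells for full effect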
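Read-out is percentage of cells bearing a perinucleolar compartment, from automated 20x imaging of fixed, Hoechst-stained PC3M PTB-GFP cells. Cells were seeded 4 h, then exposed 16 h to compound (23 nl of library stock) in duplicate plates.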
* hit, by the source's call; ? = inconclusive; nt = no result given; [ ] = dose if it differs, or a comment. Unless noted, calls follow the shape of the dose curve; as a rule, active = well fitted inhibition curve with a large enough effect (not every such curve was filed as active); inconclusive = small, poorly fitted or top-dose-only effect, or another doubt; inactive = no such curve, though single readings can be large or run the other way. Unless noted, % is scaled to controls: 0 for no effect and ±100 for the full control effect.

SMILES	Lamin A splicing	ALDH1A1 inh	12-hLO inh	HPGD inh	PNC assembly inh
COC(=O)Cc1ccc(NC(=O)c2ccccc2Br)cc1	20%[46 µM]	-3%	nt	nt	nt
O=C(NNC(=O)c1ccccc1[N+](=O)[O-])c1ccccc1[N+](=O)[O-]	18%[46 µM]	22µM*	nt	nt	nt
COc1ccc(OC)c(C2C(C#N)=C(N)Oc3cc(N)ccc32)c1 (centres undefined)	-1%	11µM*	-19%	-7%	13
Cc1cnc(CNc2nc(-c3ccccc3Cl)nc3ccccc23)cn1	12%	14µM*	nt	nt	nt
COCC(=O)N1CCC[C@@]2(CCN(Cc3ccc(C#N)cc3)C2)C1	nt	-8%	4%	-5%	nt
Cc1ccc(OCCn2cnc(Cl)c2Cl)cc1	?	5%	nt	nt	nt
O=C(COC(=O)/C=C/C(=O)N1CCN(c2ccccc2)CC1)NC(c1ccccc1)c1ccccc1	nt	19µM*	nt	nt	nt
Cc1noc(C)c1-c1nccc(N(C)Cc2ccco2)n1	-9%	14µM*	nt	nt	nt
O=C1CCN(N=Nc2cccc(Cl)c2)N1	31%	20µM*	-19%	?	-23
CNC(=O)CSc1nnc(-c2ccco2)n1-c1ccccc1OC	6%	20µM*	-2%	-5%	33
Cc1nc(SCC(=O)Nc2ccccc2C)cc(-c2ccccc2)n1	-3%[46 µM]	nt	nt	nt	nt
Cc1ccc(NC(=O)Cn2cccc2)cc1	nt	-10%	nt	nt	nt
Cc1nn(Cc2ccccc2Cl)c(C)c1NC(=O)CCCn1nc(C)c([N+](=O)[O-])c1C	5%	16µM*	0%	-9%	67
Nc1c(C(=O)Nc2ccc(F)cc2)sc(=S)n1-c1ccccc1F	nt	13µM*	nt	nt	nt
Cc1cccc(Cl)c1NC(=O)N1CCCN(c2ncccc2[N+](=O)[O-])CC1	10%[46 µM]	-3%	nt	nt	nt
COc1cc(OC)c(-c2nn3c(-c4ccncc4)nnc3s2)cc1OC	?	8%	4%	-10%	-136*
CC(Oc1ccc(Cl)cc1Cl)C(=O)NN=C1CCN(C)CC1 (centres undefined)	-4%	2.5µM*	-4%	-3%	-22
CCc1cc2ccc(C)cc2nc1SCC(=O)Nc1cc(C)on1	7%[46 µM]	25µM*	nt	nt	nt
O=c1[nH]c(=S)[nH]c2c1CN(CCCN1CCOCC1)CN2	nt	9%[13.5 µM]	-2%[11.4 µM]	-4%	nt
CCCCCCC1CC(CC(=O)Nc2ccc([N+](=O)[O-])cc2)C(=O)O1 (centres undefined)	?	14%	1%	-3%	-104*
CCC(=O)Nc1ccc(OC)cc1OC	-13%	6%	-5%	-12%	?
Cc1ccc(-c2cc(C(F)F)n3ncc(C(=O)N4CCc5ccccc54)c3n2)cc1	?	-7%	nt	nt	nt
CCOC(=O)c1c(N)sc2c1CCSC2	2%	13µM*	-7%	-22%	7
COc1ccc(CCN2C(=O)CC(Cc3ccc(C)cc3)C2=O)cc1OC (centres undefined)	5%[46 µM]	-8%	nt	nt	nt
Cc1ccc(C(=O)n2nc(C)c(S(=O)(=O)N3CCCCCC3)c2C)cc1	-4%[46 µM]	nt	nt	nt	nt
SMILES	Lamin A splicing	ALDH1A1 inh	12-hLO inh	HPGD inh	PNC assembly inh
COc1ccc(N2CC(NC(=O)Nc3ccccc3)CC2=O)cc1 (centres undefined)	nt	-1%	nt	nt	nt
CN(Cc1cnccn1)Cc1c(C(=O)N2CCc3ccccc3C2)nc2ccc(Cl)cn12	nt	18µM*	nt	nt	nt
Cc1ccc(N(CC(O)COCc2ccco2)S(=O)(=O)c2ccc(C)cc2)cc1 (centres undefined)	?	3.2µM*	?	-20%	-20
O=C1C=C(c2ccccc2)C[C@H](c2cccs2)[C@H]1n1nnc([N+](=O)[O-])n1	?	10µM*	-9%	-20%	-29
CCC(=O)N1C(=O)CCN(C(C)=O)c2ccccc21	-11%	-8%	-2%	-3%	-94*
Cc1ccc(-n2ncc3c(N4CCCCC4)ncnc32)cc1Cl	-8%[46 µM]	nt	nt	nt	nt
O=C(NCc1ccccc1Cl)c1ccc2c(c1)NC(=O)C(CS(=O)(=O)Cc1ccc(F)cc1Cl)N2 (centres undefined)	-8%[46 µM]	nt	nt	nt	nt
O=C(Nc1cccc(F)c1)c1ccccc1-c1ccccc1	-6%	-11%	-1%	nt	-103*
O=C(Oc1cccc2c(OC(=O)N3CCOCC3)cccc12)N1CCOCC1	10%	0%	-2%	-4%	-21
CC(C)=C[C@H]1[C@@H](COC(=O)c2cc3c(cc2Cl)OCO3)C1(C)C	nt	-2%[13.5 µM]	-16%[11.4 µM]	-18%	nt
CCOC(=O)c1ccc(NC(=S)NC2CCCC2)cc1	15%	1%	-5%	-1%	-29
CCn1c(CN2CCCCC2)nc2cc(NC(=O)c3cccc([N+](=O)[O-])c3)ccc21	2%[46 µM]	nt	nt	nt	nt
CN(C)c1ccc2c(c1)OC(N)=C(C#N)C2c1cccc(F)c1 (centres undefined)	?	-15%	-7%	-22%	-85*
CCOc1ccc(NC(=O)CSc2nc3ccccc3c(=O)n2CCCC(=O)N2CCCC2)cc1	-3%	10%	-6%	nt	19
Cc1ccccc1C(=O)NCc1nc2cccnc2n1Cc1ccccc1	6%[46 µM]	nt	nt	nt	nt
CCN(CC)c1ccc(NC(=S)Nc2ccc(F)cc2)cc1	nt	11µM*	nt	nt	nt
O=C1N=c2ccccc2=C1c1[nH]c(=S)[nH]c1O	?	11µM*	-3%	-26%	30
O=C(c1nn2c(C(F)(F)F)cc(-c3cccs3)nc2c1Br)N1CCCc2ccccc21	?	-3%	-2%	-11%	?
O=[N+]([O-])c1ccc2ncnc(Nc3ccc4c(c3)OCCO4)c2c1	nt	0.35µM*	nt	nt	nt
O=C(NCCCN1CCN(c2ccccc2)CC1)c1ccc2nc(CCc3ccccc3)oc2c1	3%[46 µM]	nt	nt	nt	nt
